# Several values for one entry are separate records, joined by “and”; a condition that tells them apart may be missing. Equal entries are not always repeated. Results filed as inconclusive are left out. Activity calls are given as the source filed them. Unless noted, calls come from the whole dose curve; as a rule, active = well fitted curve in the direction sought with a large enough effect; inconclusive = small, poorly fitted or top-dose-only effect, or another doubt; inactive = no such curve, though single readings can be large; an effect the other way counts as inactive or inconclusive.
# Key:
# [1] = Primary qHTS for inhibitors of nuclear receptor binding SET domain protein 2 (NSD2) in an RCH-ACV wild type WT cells (2C) (AID 1645877); note: nearly all actives have a fitted effect of over 70% in size; note: potency is the fitted concentration of half-maximal effect
# [2] = molecular target: Rap guanine nucleotide exchange factor 3 (Homo sapiens) (UniProt O95398); assay: Confirmatory qHTS for antagonist of cAMP-regulated guanine nucleotide exchange factor 3 (EPAC1) (AID 1645880); note: nearly all actives have a fitted effect of over 55% in size; note: potency is the fitted concentration of half-maximal effect
# Chain of Rap guanine nucleotide exchange factor 3 (Homo sapiens) (O95398 whole entry, looked up): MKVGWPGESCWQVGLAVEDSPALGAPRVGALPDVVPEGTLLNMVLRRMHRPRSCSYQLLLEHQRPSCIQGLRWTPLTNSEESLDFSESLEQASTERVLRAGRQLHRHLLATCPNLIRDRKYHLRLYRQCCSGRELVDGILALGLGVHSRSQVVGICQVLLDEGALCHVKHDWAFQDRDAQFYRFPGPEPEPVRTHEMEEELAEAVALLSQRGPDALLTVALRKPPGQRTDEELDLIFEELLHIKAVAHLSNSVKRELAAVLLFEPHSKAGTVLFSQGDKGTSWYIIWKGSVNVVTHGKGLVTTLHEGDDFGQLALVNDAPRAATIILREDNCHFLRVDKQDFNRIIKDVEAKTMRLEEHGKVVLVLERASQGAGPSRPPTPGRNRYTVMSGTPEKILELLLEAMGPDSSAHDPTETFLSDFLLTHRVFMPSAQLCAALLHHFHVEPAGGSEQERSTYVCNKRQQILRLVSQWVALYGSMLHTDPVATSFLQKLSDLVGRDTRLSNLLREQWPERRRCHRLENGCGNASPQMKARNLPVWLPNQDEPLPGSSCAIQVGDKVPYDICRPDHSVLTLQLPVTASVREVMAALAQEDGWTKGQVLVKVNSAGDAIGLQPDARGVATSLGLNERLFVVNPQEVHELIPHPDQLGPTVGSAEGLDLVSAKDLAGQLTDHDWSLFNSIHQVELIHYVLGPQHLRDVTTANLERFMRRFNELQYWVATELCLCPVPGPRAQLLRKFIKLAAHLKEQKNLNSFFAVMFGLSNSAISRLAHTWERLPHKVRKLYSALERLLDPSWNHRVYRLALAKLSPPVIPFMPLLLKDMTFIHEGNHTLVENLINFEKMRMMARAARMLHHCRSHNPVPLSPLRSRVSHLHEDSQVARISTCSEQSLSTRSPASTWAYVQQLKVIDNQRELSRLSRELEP
# In short: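 Nucleotide exchange uses 100 nM EPAC1, 250 nM RAP1B-BODIPY-GDP and 50 uM GDP, with compounds in a concentration-titration series. After 5 min at room temperature, fluorescence (480 nm ex/540 nm em) is read every 5 min for 30 min. Data are normalized to control ATA and DMSO.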
# [3] = molecular target: Rap guanine nucleotide exchange factor 3 (Homo sapiens) (UniProt O95398); assay: Confirmatory qHTS for agonist of cAMP-regulated guanine nucleotide exchange factor 3 (EPAC1) (AID 1645881); note: nearly all actives have a fitted effect of over 75% in size; note: potency is the fitted concentration of half-maximal effect
# [4] = molecular target: Rap guanine nucleotide exchange factor 4 (Homo sapiens) (UniProt Q8WZA2); assay: Confirmatory qHTS for agonist of cAMP-regulated guanine nucleotide exchange factor 4 (EPAC2) (AID 1645884);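 note: nucleotide exchange releases bodipy-GDP from Rap1 and this lowers its fluorescence; nearly all actives have a fitted effect of over 65% in size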; note: potency is the fitted concentration of half-maximal effect
# Chain of Rap guanine nucleotide exchange factor 4 (Homo sapiens) (Q8WZA2 whole entry, looked up): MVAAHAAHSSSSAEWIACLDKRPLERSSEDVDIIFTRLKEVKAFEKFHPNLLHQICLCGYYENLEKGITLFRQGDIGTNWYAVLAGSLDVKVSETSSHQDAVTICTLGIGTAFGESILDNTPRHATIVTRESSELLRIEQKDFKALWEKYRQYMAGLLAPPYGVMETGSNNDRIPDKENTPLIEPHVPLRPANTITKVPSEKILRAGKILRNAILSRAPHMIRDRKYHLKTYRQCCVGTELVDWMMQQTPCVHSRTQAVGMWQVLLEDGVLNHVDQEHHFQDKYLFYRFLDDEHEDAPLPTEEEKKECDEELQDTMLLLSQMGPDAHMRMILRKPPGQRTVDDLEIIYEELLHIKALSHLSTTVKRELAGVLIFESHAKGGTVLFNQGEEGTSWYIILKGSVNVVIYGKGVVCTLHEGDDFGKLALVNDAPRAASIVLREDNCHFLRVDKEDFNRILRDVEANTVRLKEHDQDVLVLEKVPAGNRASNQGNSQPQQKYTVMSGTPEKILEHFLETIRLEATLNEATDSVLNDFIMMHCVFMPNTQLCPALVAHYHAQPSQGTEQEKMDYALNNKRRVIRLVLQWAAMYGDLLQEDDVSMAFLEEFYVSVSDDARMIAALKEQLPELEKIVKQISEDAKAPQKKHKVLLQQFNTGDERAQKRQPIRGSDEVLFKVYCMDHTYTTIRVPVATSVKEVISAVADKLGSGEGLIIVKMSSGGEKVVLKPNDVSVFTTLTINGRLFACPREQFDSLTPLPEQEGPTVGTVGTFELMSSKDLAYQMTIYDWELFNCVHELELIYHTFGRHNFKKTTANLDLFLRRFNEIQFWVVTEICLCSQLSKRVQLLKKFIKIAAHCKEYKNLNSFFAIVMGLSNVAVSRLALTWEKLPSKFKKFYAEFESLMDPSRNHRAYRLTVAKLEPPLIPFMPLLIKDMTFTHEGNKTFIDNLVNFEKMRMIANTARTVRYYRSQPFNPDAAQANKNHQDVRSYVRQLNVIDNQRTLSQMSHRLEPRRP
# [5] = molecular target: Rap guanine nucleotide exchange factor 4 (Homo sapiens) (UniProt Q8WZA2); assay: Confirmatory qHTS for antagonist of cAMP-regulated guanine nucleotide exchange factor 4 (EPAC2) (AID 1645885); note: potency is the fitted concentration of half-maximal effect; nearly all actives have a fitted effect of over 25% in size
# [6] = molecular target: Metallo-beta-lactamase type 2 (Klebsiella pneumoniae) (UniProt C7C422); assay: qHTS to identify inhibitors of the New Delhi Metallo-beta-lactamase (NDM): assay validation screen against the NCATS LOPAC Collection (AID 1794843);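 note: nitrocefin turnover by NDM-1 measured as 485 nm absorbance at plateau; % is set by controls: 0 for no effect and ±100 for the full control effect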
# Chain of Metallo-beta-lactamase type 2 (Klebsiella pneumoniae) (C7C422 whole entry, looked up): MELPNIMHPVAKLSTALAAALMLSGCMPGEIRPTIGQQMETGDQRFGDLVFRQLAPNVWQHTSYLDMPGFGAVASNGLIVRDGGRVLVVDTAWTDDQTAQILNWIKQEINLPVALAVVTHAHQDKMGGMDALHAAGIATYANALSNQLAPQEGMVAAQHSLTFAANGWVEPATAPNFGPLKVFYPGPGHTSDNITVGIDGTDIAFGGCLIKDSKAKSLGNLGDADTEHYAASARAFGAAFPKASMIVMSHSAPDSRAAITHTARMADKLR
# In short: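 NDM-1 at 2 nM final in 50 mM HEPES pH 7.0 with 1 uM ZnSO4 and 0.01% Tween20 was preincubated with library compounds in DMSO. Nitrocefin (50 uM stock) was then added, and absorbance at 485 nm was read at the kinetic plateau.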
# [7] = Primary qHTS for inhibitors of nuclear receptor binding SET domain protein 2 (NSD2) in an isogenic RCH-ACV NSD2 p.E1099K mutant (9B) (AID 1645876); note: nearly all actives have a fitted effect of over 70% in size; note: potency is the fitted concentration of half-maximal effect
# [8] = molecular target: Catechol O-methyltransferase (Homo sapiens) (UniProt P21964); assay: Confirmatory Screen for Target Class Profiling of Small Molecule Inhibitors of Methyltransferases (AID 1745852; calls by dose curve; note: potency is the fitted concentration of half-maximal effect; for activity change, negative = inhibition: % is set by controls: 0 for no effect and ±100 for the full control effect); details: MTase-Glo luminescence, SAH detection, recombinant enzyme; measured here: COMT max response; stronger effect = lower value
# Chain of Catechol O-methyltransferase (Homo sapiens) (P21964 whole entry, looked up): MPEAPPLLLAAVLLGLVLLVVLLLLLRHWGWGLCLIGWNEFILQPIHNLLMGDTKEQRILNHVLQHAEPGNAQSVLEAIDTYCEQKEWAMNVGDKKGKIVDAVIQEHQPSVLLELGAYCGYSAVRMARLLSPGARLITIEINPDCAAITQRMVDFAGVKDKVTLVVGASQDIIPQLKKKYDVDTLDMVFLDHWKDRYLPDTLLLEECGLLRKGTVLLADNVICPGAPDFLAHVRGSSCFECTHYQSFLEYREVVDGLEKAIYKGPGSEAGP
# [9] = molecular target: Guanidinoacetate N-methyltransferase (Homo sapiens) (UniProt Q14353); assay: as above; details: MTase-Glo luminescence, SAH detection, recombinant enzyme; activity change, negative = inhibition: at 57.3 µM (top of the series)
# [10] = molecular target: Nicotinamide N-methyltransferase (Homo sapiens) (UniProt P40261); assay: as above; details: MTase-Glo luminescence, SAH detection, recombinant enzyme; measured here: NNMT max response; stronger effect = lower value
# Chain of Nicotinamide N-methyltransferase (Homo sapiens) (P40261 whole entry, looked up): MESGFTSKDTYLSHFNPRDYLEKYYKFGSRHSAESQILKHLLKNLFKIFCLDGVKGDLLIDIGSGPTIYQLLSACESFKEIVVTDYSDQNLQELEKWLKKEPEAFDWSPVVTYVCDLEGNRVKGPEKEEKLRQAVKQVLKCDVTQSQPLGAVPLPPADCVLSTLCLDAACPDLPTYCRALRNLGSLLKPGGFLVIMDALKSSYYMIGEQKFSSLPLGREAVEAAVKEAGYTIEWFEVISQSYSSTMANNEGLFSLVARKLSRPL
# [11] = molecular target: Phenylethanolamine N-methyltransferase (Homo sapiens) (UniProt P11086); assay: as above; details: MTase-Glo luminescence, SAH detection, recombinant enzyme; measured here: PNMT max response; stronger effect = lower value
# Chain of Phenylethanolamine N-methyltransferase (Homo sapiens) (P11086 whole entry, looked up): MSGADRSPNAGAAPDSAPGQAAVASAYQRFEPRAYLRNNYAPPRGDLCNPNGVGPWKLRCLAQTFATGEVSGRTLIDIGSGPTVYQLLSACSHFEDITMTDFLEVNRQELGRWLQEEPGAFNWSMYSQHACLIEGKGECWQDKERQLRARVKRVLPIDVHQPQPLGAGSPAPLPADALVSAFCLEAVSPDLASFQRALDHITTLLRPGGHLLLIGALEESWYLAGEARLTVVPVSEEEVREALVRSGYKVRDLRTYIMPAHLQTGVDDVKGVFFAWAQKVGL
# [12] = Viability counterscreen for antagonist of constitutive androstane receptor (CAR) against the NCATS DSHEA and TCM libraries (AID 1794837);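 note: compound exposure lasted 24 h before viability reading; 0% is about no effect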
# In short: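 HepG2-CYP2B6-hCAR cells (2,500/well) were allowed to attach for 5 h, then exposed to compounds with 48 uM CITCO for 24 h at 37C. Viability was read by CellTiter-Fluor fluorescence after 1 h.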
# [13] = Viability counterscreen for agonist of constitutive androstane receptor (CAR) against the NCATS DSHEA and TCM libraries (AID 1794838); note: 0% is about no effect
# In short: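 HepG2-CYP2B6-hCAR cells (2,500/well) attached 5 h, then got compounds plus 0.75 uM PK11195 final. After 24 h at 37C, viability read by CellTiter-Fluor fluorescence (Ex/Em 405/540 nm).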
# [14] = molecular target: Nuclear receptor subfamily 1 group I member 3 (Homo sapiens) (UniProt Q14994); assay: Primary qHTS for agonist of constitutive androstane receptor (CAR) against the NCATS DSHEA and TCM libraries (AID 1794839);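 note: HepG2 cells expressing human CAR with a CYP2B6 reporter plus PK11195 antagonist; 0% is about no effect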
# Chain of Nuclear receptor subfamily 1 group I member 3 (Homo sapiens) (Q14994 whole entry, looked up): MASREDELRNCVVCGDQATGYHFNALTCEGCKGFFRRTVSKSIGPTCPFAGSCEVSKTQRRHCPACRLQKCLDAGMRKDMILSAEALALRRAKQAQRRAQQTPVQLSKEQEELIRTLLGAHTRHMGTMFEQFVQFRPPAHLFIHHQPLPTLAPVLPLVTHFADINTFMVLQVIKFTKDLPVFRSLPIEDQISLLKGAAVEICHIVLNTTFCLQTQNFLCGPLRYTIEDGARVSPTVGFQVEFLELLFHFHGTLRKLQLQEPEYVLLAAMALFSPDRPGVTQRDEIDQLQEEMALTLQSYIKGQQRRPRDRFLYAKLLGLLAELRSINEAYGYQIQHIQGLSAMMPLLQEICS
# In short: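 HepG2-CYP2B6-hCAR cells (2,500/well) were attached for 5 h, then treated for 24 h at 37 °C with compounds plus 0.75 µM PK11195. Luciferase luminescence (ONE-Glo) was read, with CellTiter-Fluor viability (Ex/Em 405/540 nm).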
# [15] = HepG2 viability counterscreen (readout 2: ATP content) against the NCATS DSHEA and TCM libraries (AID 1794840);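 note: HepG2 cells exposed to substances for about 24 h; 0% is about no effect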
# In short: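 HepG2 cells (1,000 cells/well) attached ~4 h, then treated ~24 h at 37C with substances. Protease activity read by GF-AFC (25 uM final, 30 min, Ex/Em 380/510 nm); ATP content then by CellTiter-Glo luminescence.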
# [16] = molecular target: Rap guanine nucleotide exchange factor 3 (Homo sapiens) (UniProt O95398); assay: Counterscreen qHTS for antagonist of cAMP-regulated guanine nucleotide exchange factor 3 (EPAC1) (AID 1645888);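 note: fluorescence loss as bound BODIPY-GDP is released from Rap1B; % of control where 0% means no effect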
# In short: (§1)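 Measured: fluorescence of BODIPY-GDP bound to Rap1B, which falls as exchange proceeds. Conditions include 50 uM competing GDP, 5 and 30 min reads, and a later cAMP challenge for antagonist detection.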
# [17] = molecular target: Rap guanine nucleotide exchange factor 3 (Homo sapiens) (UniProt O95398); assay: Counterscreen qHTS for agonist of cAMP-regulated guanine nucleotide exchange factor 3 (EPAC1) (AID 1645889); note: % of control where 0% means no effect; nearly all actives have a fitted effect of over 40% in size
# In short: as §1
smiles,measurement,setting,value
O=C1Nc2ccc(I)cc2/C1=C/c1cc(Br)c(O)c(Br)c1,Potency,[1],inactive
same,Potency,[2],19.8 µM (active)
same,Potency,[3],inactive
same,Potency,[4],inactive
same,Potency,[5],35 µM (active)
same,Potency,[6],inactive
N#Cc1cc([N+](=O)[O-])c2sc(C(N)=O)[n+]([O-])c2c1,Potency,[7],8.2 µM (active)
same,Potency,[1],10.3 µM (active)
same,Potency,[6],inactive
Nc1ncnc2c1nc(Sc1ccc(Cl)cc1)n2[C@H]1OC2COP(=O)(O)O[C@@H]2C1O (stereo not given in full),Potency,[2],0.789 µM (active)
same,Potency,[3],0.998 µM (active)
same,Potency,[4],1.77 µM (active)
same,Potency,[5],1.97 µM (active)
CCCc1c(-c2ccc(O)cc2)nn(-c2ccc(O)cc2)c1-c1ccc(O)cc1,activity,[8],-7.84%
same,Potency,[9],43.2 µM (active)
same,activity,[10],-57.1%
same,activity,[11],-22%
same,Potency,[6],inactive
CC(/C=C/c1cccc(Oc2ccc(F)cc2)c1)N(O)C(N)=O (stereo not given),Potency,[2],inactive
same,Potency,[3],inactive
same,Potency,[4],inactive
same,Potency,[5],44.1 µM (active)
same,Potency,[6],inactive
COc1ccc(CCn2nnnc2C2(c3ccc(C)cc3)CC2)cc1,Potency,[2],inactive
same,Potency,[3],inactive
same,Potency,[6],inactive
O=C(O)/C=C/c1ccc(O)c(O)c1,activity,[8],150%
same,"activity change, negative = inhibition",[9],0.674%
same,activity,[10],-14.8%
same,activity,[11],-0.851%
same,outcome,[12],inactive
same,outcome,[13],inactive
same,outcome,[14],inactive
same,outcome,[15],inactive
same,Potency,[6],inactive
CC(C)(CO)Cc1cc(C(C)(C)C)c(O)c(C(C)(C)C)c1,Potency,[3],inactive
same,Potency,[4],inactive
same,Potency,[5],49.4 µM (active)
same,Potency,[6],inactive
CCCC[C@@]1(C2CCCC2)Cc2cc(OCC(=O)O)c(Cl)c(Cl)c2C1=O,Potency,[3],inactive
same,Potency,[4],inactive
same,Potency,[5],6.01 µM (active) and 3.5 µM (active)
same,outcome,[16],inactive
same,outcome,[17],inactive
same,activity,[8],8.39%
same,"activity change, negative = inhibition",[9],7.65%
same,activity,[10],-66.3%
same,activity,[11],7.03%
same,Potency,[6],inactive
C=CCN1CCc2cc(O)c(O)cc2C(c2ccccc2)C1 (stereo not given),activity,[8],101%
same,"activity change, negative = inhibition",[9],8.51%
same,activity,[10],-4.37%
same,activity,[11],-2.84%
same,Potency,[6],inactive
Fc1ccc(CN(C2=NCCN2)c2c(Cl)cccc2Cl)cc1,activity,[8],-2.41%
same,"activity change, negative = inhibition",[9],6.96%
same,activity,[10],-23.8%
same,activity,[11],-2.64%
same,Potency,[6],inactive
O=C(O)Cc1ccc(O)c(O)c1,activity,[8],122%
same,"activity change, negative = inhibition",[9],5.19%
same,activity,[10],0.212%
same,activity,[11],4.32%
same,Potency,[6],inactive
CC(=O)N[C@@H](Cc1c[nH]c2ccccc12)C(=O)OCc1cc(C(F)(F)F)cc(C(F)(F)F)c1,Potency,[3],inactive
same,Potency,[4],inactive
same,Potency,[5],35 µM (active)
COc1cc(/C=C(\C#N)C(=O)Nc2nnc(C(F)(F)F)s2)ccc1OCc1ccc(C(F)(F)F)cc1C(F)(F)F,Potency,[7],inactive
same,Potency,[1],inactive
same,Potency,[6],inactive
